# Results filed as inconclusive are left out. Where a call stands in place of a potency, no number is given. The source made the active and inactive calls. Unless noted, calls come from the whole dose curve; as a rule, active = well fitted curve in the direction sought with a large enough effect; inconclusive = small, poorly fitted or top-dose-only effect, or another doubt; inactive = no such curve, though single readings can be large; an effect the other way counts as inactive or inconclusive.
# How the values were obtained:
# [1] = Quantitative High-Throughput drug screen in 47 multiple myeloma cell lines against the NCATS MIPE library collection: RPMI8226_ATCC cell viability assay (AID 1919871); note: nearly all actives have a fitted effect of over 30% in size; note: potency is the fitted concentration of half-maximal effect
# Outline: (§1)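 Readout: median RLU from CellTiter-Glo after 5 min at room temperature. Preceding step was 48 h drug treatment of 500 cells/well at 37 °C, 5% CO2, with DMSO-only and media-only control wells.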
# [2] = Quantitative High-Throughput drug screen in 47 multiple myeloma cell lines against the NCATS MIPE library collection: OPM2_DSMZ cell viability assay (AID 1919872); note: nearly all actives have a fitted effect of over 30% in size; note: potency is the fitted concentration of half-maximal effect
# Outline: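 Inhibition of cell viability is measured here. Each line was plated at 500 cells per well, treated with MIPE 4.0 drugs, kept 48 hours at 37C, then assayed for ATP content by CellTiter-Glo luminescence.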
# [3] = Quantitative High-Throughput drug screen in 47 multiple myeloma cell lines against the NCATS MIPE library collection: KMS11_JCRBsus cell viability assay (AID 1919873); note: nearly all actives have a fitted effect of over 50% in size; note: potency is the fitted concentration of half-maximal effect
# Outline: as §1
# [4] = Quantitative High-Throughput drug screen in 47 multiple myeloma cell lines against the NCATS MIPE library collection: KMS28BM_JCRB cell viability assay (AID 1919874); note: nearly all actives have a fitted effect of over 35% in size; note: potency is the fitted concentration of half-maximal effect
# Outline: as §1
# [5] = qHTS for identification of novel therapeutic agents for treatment of microphthalmiaassociated transcription factor (MiT) renal cell carcinoma (RCC) (AID 1963991; calls by dose curve; note: potency is the fitted concentration of half-maximal effect); conditions: CellTiter-Glo, 48 h; for z-score: stronger effect = lower value
# Outline: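 Three TFE3-fusion RCC lines (UOK109, UOK124, UOK145), 500 cells/well in complete medium, were treated with MIPE 4.0 compounds for 48 hours at 37 C. Viability was by CellTiter-Glo luminescence, normalized to DMSO (100%) and empty wells (0%); curves fitted over 11 concentrations.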
# [6] = qHTS drug screen for cell cycle checkpoint inhibitors in PARPi-resistant BRCA-mutant ovarian cancer cell lines. (AID 1963452; calls by dose curve); conditions: PEO1/OlaR viability, CellTiter-Glo luminescence, 96 h, stronger effect = lower value
# Outline: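 PEO1, PEO4 and PEO1/OlaR ovarian cancer cells, 600 per well, exposed 96 h at 37C to a dilution series. Viability read by CellTiter-Glo luminescence, normalized to DMSO and empty wells; activity summarized as Z-AUC.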
# 3D7 = assay: qHTS profiling for inhibitors of Plasmodium falciparum proliferation (AID 504749); note: nearly all actives have a fitted effect of over 60% in size; conditions: P. falciparum in erythrocytes, SYBR Green DNA, 72 h; series mostly up to 28.7 µM
# Outline: (§2)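 Fluorescence of SYBR Green-bound parasite DNA, read at 485/535 nm, served as the growth measure. Infected erythrocytes were cultured with compound 72 h; artemisinin (0.29 uM) and DMSO wells defined the normalization range.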
# 7G8 = assay: as above; conditions: P. falciparum in erythrocytes, SYBR Green DNA, 72 h; series mostly up to 28.7 µM
# Outline: as §2
# CP192 = assay: as above; conditions: P. falciparum in erythrocytes, SYBR Green DNA, 72 h; series mostly up to 28.7 µM
# Outline: as §2
# CP194 = assay: as above; conditions: P. falciparum in erythrocytes, SYBR Green DNA, 72 h; series mostly up to 28.7 µM
# Outline: as §2
# [7] = as above; conditions: P. falciparum in erythrocytes, SYBR Green DNA, 72 h, at 28.7 µM (top of the series)
# Outline: as §2
# AA1029 = assay: as above; conditions: P. falciparum in erythrocytes, SYBR Green DNA, 72 h; series mostly up to 28.7 µM
# Outline: as §2
# AS120 = assay: as above; conditions: P. falciparum in erythrocytes, SYBR Green DNA, 72 h; series mostly up to 28.7 µM
# Outline: as §2
# ATS189 = assay: as above; conditions: P. falciparum in erythrocytes, SYBR Green DNA, 72 h; series mostly up to 28.7 µM
# Outline: as §2
# ATS95 = assay: as above; conditions: P. falciparum in erythrocytes, SYBR Green DNA, 72 h; series mostly up to 28.7 µM
# Outline: as §2
# C2A = assay: as above; conditions: P. falciparum in erythrocytes, SYBR Green DNA, 72 h; series mostly up to 28.7 µM
# Outline: as §2
# CP185 = assay: as above; conditions: P. falciparum in erythrocytes, SYBR Green DNA, 72 h; series mostly up to 28.7 µM
# Outline: as §2
# CP191 = assay: as above; conditions: P. falciparum in erythrocytes, SYBR Green DNA, 72 h; series mostly up to 28.7 µM
# Outline: as §2
# [8] = TFE3-RCC UOK109 viability, measured here: UOK109 Z-AUC
# [9] = TFE3-RCC viability, measured here: UOK124 Z-AUC
# [10] = TFE3-RCC viability, measured here: UOK145 Z-AUC
# [11] = measured here: PEO1 parental Z-AUC
smiles,measurement,setting,value
C1=C2CCCN[C@H]2[C@@H]2C[C@H]1[C@@H]1CCCCN1C2,Potency,[1],inactive
same,Potency,[2],inactive
same,Potency,[3],inactive
same,Potency,[4],inactive
same,z-score,[5]; [8],-0.0816
same,z-score,[5]; [9],0.828
same,z-score,[5]; [10],0.304
CCN(CC)C(=O)c1ccc(C2=CC3(CCNCC3)Oc3cccc(O)c32)cc1,Potency,[2],inactive
same,Potency,[3],inactive
same,Potency,[4],inactive
same,Z-AUC,[6],-0.151 (inactive)
same,Z-AUC,[6]; [11],0.834
same,Z-AUC,[6]; measured here: PEO4 Z-AUC,0.745
CCNC(=O)C[C@@H]1N=C(c2ccc(Cl)cc2)c2cc(OC)ccc2-n2c(C)nnc21,Potency,[1],1180 nM (active)
same,Potency,[3],105 nM (active)
same,Z-AUC,[6],-0.661 (inactive)
same,Z-AUC,[6]; [11],-0.0106
same,Z-AUC,[6]; measured here: PEO4 Z-AUC,-0.343
O=C(Oc1ccc([N+](=O)[O-])cc1)N1CCN(Cc2cccc(Oc3ccccc3)c2)CC1,Potency,[1],inactive
same,Potency,[2],inactive
same,Z-AUC,[6],1.13 (inactive)
same,Z-AUC,[6]; [11],1.12
same,Z-AUC,[6]; measured here: PEO4 Z-AUC,1.4
CC(=O)OCC1=C(C(=O)O)N2C(=O)[C@@H](N)[C@@H]2SC1,Potency,[2],inactive
same,Potency,[3],inactive
same,Potency,[4],inactive
same,z-score,[5]; [8],-1.76
same,z-score,[5]; [9],0.735
same,z-score,[5]; [10],1.3
same,Potency,3D7,inactive
same,Potency,7G8,inactive
same,Potency,CP192,inactive
same,Potency,CP194,inactive
COC(=O)[C@@H](N)CCCN=C(N)N[N+](=O)[O-],Potency,[1],inactive
same,Potency,[2],inactive
same,Potency,[3],inactive
same,Potency,[4],inactive
same,z-score,[5]; [8],0.59
same,z-score,[5]; [9],0.788
same,z-score,[5]; [10],2.13
same,"activity, negative = inhibition",[7]; parasite line A,8.8% (inactive)
same,"activity, negative = inhibition",[7]; parasite line B,10.5% (inactive)
same,Potency,3D7,inactive
same,Potency,7G8,inactive
same,Potency,AA1029,inactive
same,Potency,AS120,inactive
same,Potency,ATS189,inactive
same,Potency,ATS95,inactive
same,Potency,C2A,inactive
same,Potency,CP185,inactive
same,Potency,CP191,inactive
same,Potency,CP192,inactive
same,Potency,CP194,inactive
CC(C)N(CCNC(=O)CN1CCCC1=O)C(C)C,Potency,[2],inactive
same,Potency,[3],inactive
same,Potency,[4],inactive
same,z-score,[5]; [8],0.955
same,z-score,[5]; [9],0.437
same,z-score,[5]; [10],0.681
O=C(Oc1ccc([N+](=O)[O-])cc1)N1CCC(C(O)(c2ccc3c(c2)OCO3)c2ccc3c(c2)OCO3)CC1,Potency,[2],inactive
same,Potency,[3],inactive
same,Potency,[4],inactive
same,Z-AUC,[6],0.0942 (inactive)
same,Z-AUC,[6]; [11],0.266
same,Z-AUC,[6]; measured here: PEO4 Z-AUC,0.407
COc1cc2cc(c1Cl)N(C)C(=O)C[C@H](OC(=O)C(C)C)[C@]1(C)O[C@H]1[C@H](C)[C@@H]1C[C@@](O)(NC(=O)O1)[C@H](OC)C=CC=C(C)C2,Potency,[1],inactive
same,Potency,[2],inactive
same,Potency,[3],inactive
same,Potency,[4],inactive
same,z-score,[5]; [8],-2.37
same,z-score,[5]; [9],-3.1
same,z-score,[5]; [10],-1.62
C#CC1(O)CCC2C3CCC4=CC(=O)CCC4(C)C3CCC21C (stereo not drawn),Potency,[2],inactive
same,Potency,[3],inactive
same,Potency,[4],18700 nM (active)
same,z-score,[5]; [8],0.285
same,z-score,[5]; [9],0.199
same,z-score,[5]; [10],0.147
same,"activity, negative = inhibition",[7]; parasite line A,7.72% (inactive)
same,"activity, negative = inhibition",[7]; parasite line B,0.354% (inactive)
same,Potency,3D7,inactive
same,Potency,7G8,inactive
same,Potency,AA1029,inactive
same,Potency,AS120,inactive
same,Potency,ATS189,inactive
same,Potency,ATS95,inactive
same,Potency,C2A,inactive
same,Potency,CP185,inactive
same,Potency,CP191,inactive
same,Potency,CP192,inactive
same,Potency,CP194,inactive
C[C@@H]1O[C@@H](O[C@@H]2C=C3CC[C@@H]4[C@@H](CC[C@]5(C)[C@H](c6ccc(=O)oc6)CC[C@@]45O)[C@@]3(C)CC2)[C@H](O)[C@H](O)[C@H]1O,Potency,[1],23.5 nM (active)
same,Potency,[2],9.3 nM (active)
same,Potency,[3],52.6 nM (active)
same,Potency,[4],8.3 nM (active)
same,Potency,[5]; TFE3-RCC UOK109 viability,20.9 nM (active)
same,z-score,[5]; [8],-3.96
same,z-score,[5]; [9],-3.13
same,z-score,[5]; [10],-3.36
Cc1nc(-c2ccc(-c3ccc(C(=O)N4CCc5cc6c(cc54)C4(CCN(C)CC4)CO6)cc3)c(C)c2)no1,Potency,[2],inactive
same,Potency,[3],inactive
same,Potency,[4],inactive
C=C1C[C@H]2[C@H]3CCC(=O)[C@@]3(C)CC[C@@H]2[C@@]2(C)C=CC(=O)C=C12,Potency,[1],18700 nM (active)
same,Potency,[2],inactive
same,Potency,[4],inactive
CCCC[N+]1(C)[C@H]2CC(OC(=O)[C@H](CO)c3ccccc3)C[C@H]1[C@H]1O[C@H]12 (stereo partly drawn),Potency,[1],inactive
same,Potency,[2],inactive
same,Potency,[4],inactive
same,z-score,[5]; [8],0.529
same,z-score,[5]; [9],0.336
same,z-score,[5]; [10],0.453
CCOC(=O)c1cncn1[C@H](C)c1ccccc1,Potency,[1],inactive
same,Potency,[2],inactive
same,Potency,[4],inactive
same,z-score,[5]; [8],1.85
same,z-score,[5]; [9],0.442
same,z-score,[5]; [10],0.512
Oc1ccc2c3c1O[C@H]1c4[nH]c5c(c4C[C@@]4(O)[C@@H](C2)N(CC2CC2)CC[C@]314)C[C@@]1(O)[C@H]2Cc3ccc(O)c4c3[C@@]1(CCN2CC1CC1)[C@H]5O4,Potency,[1],inactive
same,Potency,[2],inactive
same,Potency,[3],inactive
same,Potency,[4],inactive
same,z-score,[5]; [8],0.682
same,z-score,[5]; [9],0.462
same,z-score,[5]; [10],0.385
Cc1c(C(=O)Nc2cccc(C(F)(F)F)c2)cc(-c2ccccc2)n1CCCN1CCOCC1,Potency,[1],14800 nM (active)
same,Potency,[3],23500 nM (active)
same,Potency,[4],5900 nM (active)
C[C@@H]1[C@H](O)[C@@H](C)C=CC=CCCC=CC=CC=CC=C[C@H](O[C@H]2O[C@@H](C)[C@H](O)[C@@H](N)[C@@H]2O)CC2O[C@](O)(C[C@@H](O)[C@H](O)CC[C@@H](O)C[C@@H](O)C[C@@H](O)CC(=O)O[C@H]1C)C[C@H](O)[C@H]2C(=O)O,Potency,[2],inactive
same,Potency,[3],inactive
same,Potency,[4],inactive
same,z-score,[5]; [8],0.777
same,z-score,[5]; [9],0.659
same,z-score,[5]; [10],-1.57
NC1CC1c1ccccc1 (stereo not drawn),Potency,[1],inactive
same,Potency,[2],inactive
same,Potency,[3],inactive
same,Potency,[4],inactive
same,z-score,[5]; [8],0.891
same,z-score,[5]; [9],0.509
same,z-score,[5]; [10],0.821
C[C@]12COC(=O)C[C@@H]1CC[C@@H]1[C@H]2CC[C@@]2(C)[C@H]1CC[C@]2(C)O,Potency,[1],inactive
same,Potency,[2],inactive
same,Potency,[3],inactive
same,Potency,[4],inactive
same,z-score,[5]; [8],0.93
same,z-score,[5]; [9],0.76
same,z-score,[5]; [10],0.397
CCCCCC[C@H]1C(=O)O[C@H](C)[C@H](NC(=O)c2cccc(NC=O)c2O)C(=O)O[C@@H](C)[C@@H]1OC(=O)CC(C)C,Potency,[1],1050 nM (active)
same,Potency,[3],74.3 nM (active)
same,Potency,[4],209 nM (active)
same,Z-AUC,[6],-1.4 (inactive)
same,Z-AUC,[6]; [11],-1.96
same,Z-AUC,[6]; measured here: PEO4 Z-AUC,-1.72

# — PubChem BioAssay (NCATS)
